Results on 35 compounds are retold here after PubChem BioAssay (EPA / NIEHS).

Results filed as inconclusive are left out. Calls of active or inactive are those of the source. How the source made its calls: active means hit-call score of the fitted dose curve at least 0.9, where 1 is the maximum; inconclusive means response in the unintended direction; inactive means score below 0.9.

human Retinoid X Receptor beta (RXRb), RXRB (gene 6257), sequence (P28702 whole entry, looked up, the tested form may be a part): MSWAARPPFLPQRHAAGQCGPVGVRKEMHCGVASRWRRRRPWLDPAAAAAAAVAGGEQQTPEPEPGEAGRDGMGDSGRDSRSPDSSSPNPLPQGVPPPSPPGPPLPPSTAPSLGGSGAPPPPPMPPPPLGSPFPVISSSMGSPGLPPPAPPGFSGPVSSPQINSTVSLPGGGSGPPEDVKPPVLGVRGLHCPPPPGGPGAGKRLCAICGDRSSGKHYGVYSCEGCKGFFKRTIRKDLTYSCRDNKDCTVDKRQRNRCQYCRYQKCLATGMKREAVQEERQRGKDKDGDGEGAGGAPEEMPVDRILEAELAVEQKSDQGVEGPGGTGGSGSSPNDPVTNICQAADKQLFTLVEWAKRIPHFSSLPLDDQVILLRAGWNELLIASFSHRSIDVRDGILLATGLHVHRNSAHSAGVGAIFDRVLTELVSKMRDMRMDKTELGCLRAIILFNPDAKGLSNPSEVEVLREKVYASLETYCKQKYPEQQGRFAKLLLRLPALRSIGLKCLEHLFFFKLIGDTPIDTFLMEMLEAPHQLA
human RAR-related Orphan Receptor beta (RORb), RORB (gene 6096), sequence (Q92753 whole entry, looked up, the tested form may be a part): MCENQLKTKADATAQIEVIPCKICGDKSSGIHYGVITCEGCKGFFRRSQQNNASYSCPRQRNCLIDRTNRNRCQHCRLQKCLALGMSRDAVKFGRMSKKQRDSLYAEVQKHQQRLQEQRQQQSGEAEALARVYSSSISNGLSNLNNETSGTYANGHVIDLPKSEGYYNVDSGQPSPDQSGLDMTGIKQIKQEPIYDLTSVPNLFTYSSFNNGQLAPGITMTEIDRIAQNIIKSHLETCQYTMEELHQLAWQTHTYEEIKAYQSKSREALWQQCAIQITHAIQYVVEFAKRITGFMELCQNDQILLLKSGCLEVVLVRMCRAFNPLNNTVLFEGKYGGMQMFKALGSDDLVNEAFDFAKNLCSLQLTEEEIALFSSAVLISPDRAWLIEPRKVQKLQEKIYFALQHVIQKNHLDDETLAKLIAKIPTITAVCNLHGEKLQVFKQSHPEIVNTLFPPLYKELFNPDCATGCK
human RAR-related Orphan Receptor gamma (RORg), RORC (gene 6097), sequence (P51449 whole entry, looked up, the tested form may be a part): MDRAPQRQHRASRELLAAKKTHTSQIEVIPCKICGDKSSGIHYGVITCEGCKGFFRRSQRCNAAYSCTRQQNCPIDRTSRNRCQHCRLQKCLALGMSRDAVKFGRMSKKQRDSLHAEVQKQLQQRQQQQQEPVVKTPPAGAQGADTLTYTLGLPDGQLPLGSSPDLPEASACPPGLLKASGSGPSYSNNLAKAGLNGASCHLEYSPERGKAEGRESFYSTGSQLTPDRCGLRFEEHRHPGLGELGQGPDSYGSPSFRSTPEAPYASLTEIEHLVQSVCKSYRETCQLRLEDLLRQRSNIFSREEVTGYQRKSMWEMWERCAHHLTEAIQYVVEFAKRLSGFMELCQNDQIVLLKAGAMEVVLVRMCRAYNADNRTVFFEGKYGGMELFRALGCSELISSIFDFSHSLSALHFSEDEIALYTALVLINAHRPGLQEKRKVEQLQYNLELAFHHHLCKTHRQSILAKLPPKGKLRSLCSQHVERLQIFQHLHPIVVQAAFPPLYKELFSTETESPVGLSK
human Thyroid Receptor alpha (THRa1), THRA (gene 7067), sequence (P10827 whole entry, looked up, the tested form may be a part): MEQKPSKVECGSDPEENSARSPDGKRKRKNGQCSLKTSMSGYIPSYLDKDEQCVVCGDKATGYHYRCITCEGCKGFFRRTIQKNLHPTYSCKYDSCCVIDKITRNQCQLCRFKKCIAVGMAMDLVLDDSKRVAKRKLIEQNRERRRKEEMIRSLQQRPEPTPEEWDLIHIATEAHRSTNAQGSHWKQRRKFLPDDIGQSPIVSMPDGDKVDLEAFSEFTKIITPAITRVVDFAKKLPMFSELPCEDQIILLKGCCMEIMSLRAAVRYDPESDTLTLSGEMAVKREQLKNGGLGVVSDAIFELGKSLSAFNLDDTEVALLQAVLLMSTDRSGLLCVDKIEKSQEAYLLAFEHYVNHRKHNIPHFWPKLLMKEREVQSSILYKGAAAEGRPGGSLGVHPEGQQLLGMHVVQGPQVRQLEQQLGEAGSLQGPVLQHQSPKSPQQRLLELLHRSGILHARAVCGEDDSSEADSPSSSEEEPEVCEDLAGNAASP

In one test the target is human RAR-related Orphan Receptor beta (RORb), RORB (gene 6096) (UniProt Q92753). The test can be described thus: ATG_RORb_TRANS: Attagene TRANS-FACTORIAL HepG2 Assay for human RAR-related Orphan Receptor beta (RORb) (AID 2283010). A digest of the protocol:
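HepG2 cells were transiently transfected with multiplexed GAL4-UAS reporter units expressing chimeric nuclear receptor–GAL4 proteins, then dosed for 24 h. Reporter mRNA was quantified by RT-PCR with fluorescent labelling and capillary electrophoresis; gain of signal was fitted relative to DMSO.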
For `CC(C)c1cccc(C(C)C)c1N`, the compound was called inactive.
The same measure, in the same setting: the value for `CCOC(=O)/C=C\C(=O)OCC` was “inactive”; that for `CCCCOCCOC(=O)COc1ccc(Cl)cc1Cl` was “inactive”; that for `CC=C(C)C(C)=O` was “inactive”.
Regarding `CC1OC(=O)C(C)OC1=O` (stereo not drawn), the compound was called inactive.

In a further test the target is human RAR-related Orphan Receptor gamma (RORg), RORC (gene 6097) (UniProt P51449). The test is described as follows: ATG_RORg_TRANS: Attagene TRANS-FACTORIAL HepG2 Assay for human RAR-related Orphan Receptor gamma (RORg) (AID 2283011).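 On AC50: potency for induction of reporter transcripts above DMSO so activators.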 In short, it runs like this:
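Readout: reporter transcript induction (RT-PCR, fluorescent primer extension, capillary electrophoresis) after 24 h compound exposure of transiently transfected HepG2 cells carrying a RORg-Gal4 chimera and GAL4-UAS reporters; DMSO served as baseline, with increasing signal fitted.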
With `Nc1ccc(O)c([N+](=O)[O-])c1`, the outcome was inactive.
Still for that read-out and setting: the value for `CC1(C)C(=O)N(CO)C(=O)N1CO` was “inactive”; that for `CC(CC(C)C)=NO` was “inactive”.
Consider `Cc1ccccc1CCO`, for which the outcome was inactive.
On to `CCCCC(=O)O`, for which the compound was classed as inactive.
With `Nc1nc(N)nc(-c2ccccc2)n1`, the outcome was inactive.
For `Cc1ccc([N+](=O)[O-])cc1N`, the half-maximal activity concentration (AC50) is 25.7 µM (active).
For `CC1=C(O)C(=O)C(C)O1` (stereo not drawn), the compound was classed as inactive.
For `CC12CCC(CC1)C(C)(C)O2`, the compound was called inactive.
Turning to `C=CC(=O)NCOCCCC`, the result was inactive.
The same measure, in the same setting: as for `CCCSSCCC`, the entry is “inactive”; as for `O=C(C=Cc1ccccc1)OCCc1ccccc1`, “inactive”.
Consider `CCC(C)C(=O)OC` (stereo not drawn), for which the result was inactive.
On the same count and under the same terms, the value for `CCCCCCCCCCCC(C)=O` was “inactive”; that for `CCCCC(CC)COC(=O)/C=C/c1ccc(OC)cc1` (stereo not drawn) was “inactive”.
With `CCOC(=O)C1=NOC(c2ccccc2)(c2ccccc2)C1`, the outcome was inactive.
For the compound `CC(C)C(=O)OCCc1ccccc1`, the compound was called inactive.
`CC(=O)OC1CCCCC1`: the outcome was inactive.
Still for that read-out and setting: as for `CC(C)[N+](C)(CCOC(=O)C1c2ccccc2Oc2ccccc21)C(C)C`, the entry is “inactive”.
The same measure, in the same setting: the value for `C=CC(=O)OCCCCCCCCCC` was “inactive”; that for `Cn1cccc1` was “inactive”.
`CC(C)(O)Cc1ccccc1`: the result was inactive.
As for `CC(C)(CO)C(O)C(=O)NCCCO` (stereo not drawn), the call was inactive.
The same measure, in the same setting: as for `CCCCCCCCCCCCCc1ccccc1`, the entry is “inactive”; as for `CCC(=O)C1CC(C(C)C)CC=C1C` (stereo not drawn), “inactive”.
As to `Oc1ccc(/C=C/c2cc(O)cc(O)c2)cc1`, the call was inactive.
Consider `N=C1C=CC(=C(c2ccc(N)cc2)c2ccc(N)cc2)C=C1`, for which the call was inactive.
For `Cc1ccc(C)c(OCCCC(C)(C)C(=O)O)c1`, the result was inactive.
For the compound `C=CCCCCCCCCC=O`, the outcome was inactive.
For `C=C(C)C(=O)OCCCCCCCCCCCC`, the call was inactive.
Still for that read-out and setting: as for `CC(C)c1cccc(C(C)C)c1N`, the entry is “inactive”.
Same read-out and setting: as for `CCOC(=O)/C=C\C(=O)OCC`, the entry is “inactive”; as for `CCCCOCCOC(=O)COc1ccc(Cl)cc1Cl`, “inactive”; as for `CC=C(C)C(C)=O`, “inactive”.

In a further test the target is Retinoic acid receptor RXR-alpha (Homo sapiens) (UniProt P19793). The test is described as follows: ATG_RXRa_TRANS: Attagene TRANS-FACTORIAL HepG2 Assay for human Retinoid X Receptor alpha (RXRa) (AID 2283012). A digest of the protocol: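 HepG2 cells transiently transfected with multiplexed GAL4-UAS reporter units and chimeric NR-GAL4 fusions, dosed 24 h. Reporter mRNA measured by RT-PCR, FAM labelling, HpaI digestion and capillary electrophoresis; gain-of-signal fitted relative to DMSO baseline.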
Retinoic acid receptor RXR-alpha (Homo sapiens), sequence (P19793 whole entry, looked up, the tested form may be a part): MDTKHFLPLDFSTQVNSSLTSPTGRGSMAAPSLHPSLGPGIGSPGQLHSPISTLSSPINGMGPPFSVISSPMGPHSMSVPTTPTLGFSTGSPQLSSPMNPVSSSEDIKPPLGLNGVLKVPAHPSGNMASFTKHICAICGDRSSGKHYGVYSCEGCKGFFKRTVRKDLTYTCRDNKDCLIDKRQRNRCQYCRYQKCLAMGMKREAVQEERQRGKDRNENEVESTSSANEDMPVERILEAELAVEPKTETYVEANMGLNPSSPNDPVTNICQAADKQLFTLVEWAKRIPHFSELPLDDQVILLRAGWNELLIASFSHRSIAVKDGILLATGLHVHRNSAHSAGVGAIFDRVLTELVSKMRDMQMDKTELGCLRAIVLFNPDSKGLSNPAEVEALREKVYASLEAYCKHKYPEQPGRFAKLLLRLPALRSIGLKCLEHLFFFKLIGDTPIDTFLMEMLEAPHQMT
With `Nc1ccc(O)c([N+](=O)[O-])c1`, the outcome was inactive.
For `CC1(C)C(=O)N(CO)C(=O)N1CO`, the compound was called inactive.
Turning to `CC(CC(C)C)=NO`, the compound was classed as inactive.
As for `Cc1ccccc1CCO`, the compound was classed as inactive.
Still for that read-out and setting: as for `Nc1nc(N)nc(-c2ccccc2)n1`, the entry is “inactive”; as for `CC1=C(O)C(=O)C(C)O1` (stereo not drawn), “inactive”.
Consider `CCCSSCCC`, for which the outcome was inactive.
With `O=C(C=Cc1ccccc1)OCCc1ccccc1`, the compound was classed as inactive.
In the case of `CCC(C)C(=O)OC` (stereo not drawn), the compound was called inactive.
For `CCCCCCCCCCCC(C)=O`, the compound was called inactive.
Take `CCCCC(CC)COC(=O)/C=C/c1ccc(OC)cc1` (stereo not drawn): the compound was classed as inactive.
For `CCOC(=O)C1=NOC(c2ccccc2)(c2ccccc2)C1`, the compound was classed as inactive.
As for `CC(=O)OC1CCCCC1`, the compound was classed as inactive.
Consider `C=CC(=O)OCCCCCCCCCC`, for which the call was inactive.
With `Cn1cccc1`, the outcome was inactive.
Take `CC(C)(CO)C(O)C(=O)NCCCO` (stereo not drawn): the call was inactive.
For the compound `CCCCCCCCCCCCCc1ccccc1`, the compound was called inactive.
As for `CCC(=O)C1CC(C(C)C)CC=C1C` (stereo not drawn), the compound was called inactive.
Take `Oc1ccc(/C=C/c2cc(O)cc(O)c2)cc1`: the call was inactive.
On the same count and under the same terms, the value for `N=C1C=CC(=C(c2ccc(N)cc2)c2ccc(N)cc2)C=C1` was “inactive”; that for `Cc1ccc(C)c(OCCCC(C)(C)C(=O)O)c1` was “inactive”; that for `C=CCCCCCCCCC=O` was “inactive”.
For the compound `C=C(C)C(=O)OCCCCCCCCCCCC`, the compound was called inactive.
As to `CC(C)c1cccc(C(C)C)c1N`, the outcome was inactive.
Still for that read-out and setting: as for `CCOC(=O)/C=C\C(=O)OCC`, the entry is “inactive”.
As for `CC=C(C)C(C)=O`, the AC50 was 100 µM (active).

A further test has as its target human Retinoid X Receptor beta (RXRb), RXRB (gene 6257) (UniProt P28702). The test can be described thus: ATG_RXRb_TRANS: Attagene TRANS-FACTORIAL HepG2 Assay for human Retinoid X Receptor beta (RXRb) (AID 2283013). A digest of the protocol: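 HepG2 cells transiently transfected with multiplexed reporter units driven by GAL4-UAS and exogenous chimeric NR-Gal4 proteins; treated 24 h. Reporter mRNA measured by RT-PCR, 6-FAM labelling and capillary electrophoresis; gain-of-signal fitted versus DMSO baseline.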
As to `Nc1ccc(O)c([N+](=O)[O-])c1`, the compound was called inactive.
Still for that read-out and setting: as for `Cc1ccccc1CCO`, the entry is “inactive”.
As for `Nc1nc(N)nc(-c2ccccc2)n1`, the compound was classed as inactive.
Turning to `Cc1ccc([N+](=O)[O-])cc1N`, the compound was classed as inactive.
On to `CC1=C(O)C(=O)C(C)O1` (stereo not drawn), for which the compound was called inactive.
On to `CC12CCC(CC1)C(C)(C)O2`, for which the result was inactive.
With `C=CC(=O)NCOCCCC`, the outcome was inactive.
For `O=C(C=Cc1ccccc1)OCCc1ccccc1`, the compound was classed as inactive.
For the compound `CCC(C)C(=O)OC` (stereo not drawn), the call was inactive.
`CCCCCCCCCCCC(C)=O`: the half-maximal activity concentration (AC50) was 25.9 µM (active).
In the case of `CCCCC(CC)COC(=O)/C=C/c1ccc(OC)cc1` (stereo not drawn), the outcome was inactive.
`C=CC(=O)OCCCCCCCCCC`: the compound was called inactive.
For the compound `Cn1cccc1`, the result was inactive.
Regarding `CCCCCCCCCCCCCc1ccccc1`, the compound was classed as inactive.
As to `Oc1ccc(/C=C/c2cc(O)cc(O)c2)cc1`, the call was inactive.
The same measure, in the same setting: as for `Cc1ccc(C)c(OCCCC(C)(C)C(=O)O)c1`, the entry is “inactive”.
As for `C=CCCCCCCCCC=O`, the AC50 is 105 µM (active).
Still for that read-out and setting: the value for `C=C(C)C(=O)OCCCCCCCCCCCC` was 67.8 µM (active); that for `CC(C)c1cccc(C(C)C)c1N` was 71.2 µM (active).
With `CC=C(C)C(C)=O`, the AC50 is 9.05 µM (active).

The target of a further test is human Thyroid Receptor alpha (THRa1), THRA (gene 7067) (UniProt P10827). The test can be described thus: ATG_THRa1_TRANS: Attagene TRANS-FACTORIAL HepG2 Assay for human Thyroid Receptor alpha (THRa1) (AID 2283014). In short, it runs like this:
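HepG2 cells transiently transfected with multiplexed GAL4-UAS reporter units for exogenous chimeric THRa1-Gal4; reporter mRNA measured 24 h after dosing by RT-PCR, 6-FAM labelling, HpaI digestion and capillary electrophoresis. Gain-of-signal fitted versus DMSO baseline.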
Regarding `Nc1ccc(O)c([N+](=O)[O-])c1`, the result was inactive.
Turning to `CC1(C)C(=O)N(CO)C(=O)N1CO`, the compound was called inactive.
On the same count and under the same terms, the value for `Nc1nc(N)nc(-c2ccccc2)n1` was “inactive”; that for `Cc1ccc([N+](=O)[O-])cc1N` was “inactive”; that for `O=C(C=Cc1ccccc1)OCCc1ccccc1` was “inactive”.
On to `CCCCC(CC)COC(=O)/C=C/c1ccc(OC)cc1` (stereo not drawn), for which the compound was called inactive.
Take `CC(C)C(=O)OCCc1ccccc1`: the call was inactive.
On to `CC(C)[N+](C)(CCOC(=O)C1c2ccccc2Oc2ccccc21)C(C)C`, for which the outcome was inactive.
Turning to `C=CC(=O)OCCCCCCCCCC`, the result was inactive.
Same read-out and setting: the value for `CC(C)(O)Cc1ccccc1` was “inactive”; that for `CCCCCCCCCCCCCc1ccccc1` was “inactive”; that for `Oc1ccc(/C=C/c2cc(O)cc(O)c2)cc1` was “inactive”.
Regarding `C=C(C)C(=O)OCCCCCCCCCCCC`, the compound was called inactive.

The term AC50 denotes the concentration giving half of the maximal activity seen.
